The values below come from PubChem BioAssay (NCI).

A short description of experiment [1]: NCI Yeast Anticancer Drug Screen. Data for the rad50 strain (AID 155).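 Further: 0% = growth of vehicle-only cultures of the same strain.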 The conditions noted are these: S. cerevisiae rad50 strain growth inhibition, hits give high values. The essentials:
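Relative growth inhibition (compound vs vehicle) was measured in yeast with a defined repair-gene alteration.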

Experiment [2] in a line: NCI Yeast Anticancer Drug Screen. Data for the mec2-1 strain (AID 157). The conditions noted are these: S. cerevisiae mec2-1 strain, hits give high values. The essentials:
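Growth inhibition is read against vehicle-treated controls after compound exposure of the mec2-1 yeast strain, which is defective in DNA damage repair or cell cycle control.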

Experiment [3] is described as follows: NCI Yeast Anticancer Drug Screen. Data for the sgs1 mgt1 strain (AID 161).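 Further: 0% = growth of cultures given vehicle only.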 As to conditions: S. cerevisiae sgs1 mgt1 strain, hits give high values. A digest of the protocol: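 This yeast growth screen uses a strain with defined DNA-repair lesions; compound-treated growth is compared with vehicle-treated growth.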
A short description of experiment [4]: NCI Yeast Anticancer Drug Screen. Data for the cln2 rad14 strain (AID 165).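 Further: 0% = growth equal to vehicle treated cultures.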 As to conditions: S. cerevisiae cln2 rad14 strain, hits give high values. A digest of the protocol:
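Growth inhibition, relative to vehicle-treated controls, is the read-out. The test organism is a yeast strain with defined genetic alterations, cln2 rad14.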

Experiment [5] is described as follows: NCI Yeast Anticancer Drug Screen. Data for the bub3 strain (AID 167). As to conditions: S. cerevisiae bub3 mutant strain, hits give high values. A digest of the protocol: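 Screening used yeast with an engineered genetic alteration affecting cell cycle control. Compound-exposed cultures were compared with vehicle cultures, and reduced growth was taken as inhibition.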

A short description of experiment [6]: NCI Yeast Anticancer Drug Screen. Data for the mlh1 rad18 strain (AID 175). The conditions noted are these: S. cerevisiae mlh1 rad18 strain growth inhibition, hits give high values. A digest of the protocol:
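Cells of a genetically altered yeast strain, deficient in DNA damage repair, were treated with compound. Their growth was then compared with that of vehicle-treated cultures to give inhibition.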

Where [7] appears, read: at 5.0 µM (retest, dose inferred, filed as 0.5).
Setting [8] is: at 50.0 µM (retest, dose inferred, filed as 5.0).

The panel holds about 79,000 compounds, 15% with a hit somewhere; the sample as a whole holds those more often. Values without a mark were called inactive. The source made the active and inactive calls. No stated cut-off is given here; in the data, active means growth inhibition above about 70%; inactive means the rest.

Turning to `COc1cc(/C=C/c2ccc(OC)c(O)c2)cc(OC)c1`, the growth inhibition in experiment [1] (setting [7]) is 0%; in experiment [1] (setting [8]), 96% (active); in experiment [1] (at 50.0 µM) it was 98.3% (active); in experiment [2] (setting [7]) it was -4%; in experiment [2] (setting [8]), 98% (active); in experiment [2] (at 50.0 µM), 99.2% (active). For the same molecule, the growth inhibition in experiment [3] (setting [7]) was 5%; in experiment [3] (setting [8]), 98% (active); in experiment [3] (at 50.0 µM), 98.9% (active); in experiment [4] (setting [7]), -14%; in experiment [4] (setting [8]), 97% (active); in experiment [4] (at 50.0 µM), 98.2% (active). Further, the growth inhibition in experiment [5] (setting [7]) is -4%; in experiment [5] (setting [8]) it was 98% (active); in experiment [5] (at 50.0 µM), 98.2% (active); in experiment [6] (setting [7]), -3%; in experiment [6] (setting [8]), 97% (active); in experiment [6] (at 50.0 µM), 98.9% (active).

For `Nc1cccc([As]=S)c1` (centres undefined), the growth inhibition in experiment [1] (setting [7]) was 7%; in experiment [1] (setting [8]), 99% (active); in experiment [1] (at 50.0 µM) it was 98.5% (active); in experiment [2] (setting [7]) it was 11%; in experiment [2] (setting [8]), 99% (active); in experiment [2] (at 50.0 µM) it was 98.9% (active). Moreover, the growth inhibition is -9% in experiment [3] (setting [7]); 100% (active) in experiment [3] (setting [8]); 91.5% (active) in experiment [3] (at 50.0 µM); 13% in experiment [4] (setting [7]); 98% (active) in experiment [4] (setting [8]); 96.9% (active) in experiment [4] (at 50.0 µM). The growth inhibition in experiment [5] (setting [7]) was -4%; in experiment [5] (setting [8]) it was 99% (active); in experiment [5] (at 50.0 µM), 98.8% (active); in experiment [6] (setting [7]) it was 15%; in experiment [6] (setting [8]), 99% (active); in experiment [6] (at 50.0 µM), 98.8% (active).

On to `Clc1cc[c]([Tl][c]2ccc(Cl)cc2)cc1`, for which the growth inhibition in experiment [1] (setting [7]) was 94% (active); in experiment [1] (setting [8]), 98% (active); in experiment [1] (at 50.0 µM), 22.9%; in experiment [2] (setting [7]), 97% (active); in experiment [2] (setting [8]), 100% (active); in experiment [2] (at 50.0 µM), 11.2%. Moreover, the growth inhibition in experiment [3] (setting [7]) is 90% (active); in experiment [3] (setting [8]) it was 99% (active); in experiment [3] (at 50.0 µM), 82.8% (active); in experiment [4] (setting [7]), 92% (active); in experiment [4] (setting [8]), 97% (active); in experiment [4] (at 50.0 µM) it was 94.3% (active). Besides, the growth inhibition in experiment [5] (setting [7]) was 95% (active); in experiment [5] (setting [8]) it was 98% (active); in experiment [5] (at 50.0 µM), 89.7% (active); in experiment [6] (setting [7]), 94% (active); in experiment [6] (setting [8]) it was 98% (active); in experiment [6] (at 50.0 µM), -1.3%.

For the molecule `[N-]=[N+]=NC1(N=[N+]=[N-])C(=O)NN=C(c2ccccc2)C1=O` (centres undefined), the growth inhibition in experiment [1] (setting [7]) was -12%; in experiment [1] (setting [8]) it was 87% (active); in experiment [1] (at 50.0 µM) it was 84% (active); in experiment [2] (setting [7]) it was 15%; in experiment [2] (setting [8]), 91% (active); in experiment [2] (at 50.0 µM), 91.2% (active). In addition, the growth inhibition in experiment [3] (setting [7]) is 4%; in experiment [3] (setting [8]), 83% (active); in experiment [3] (at 50.0 µM) it was 88% (active); in experiment [4] (setting [7]) it was 23%; in experiment [4] (setting [8]), 87% (active); in experiment [4] (at 50.0 µM), 86.8% (active). For the same molecule, the growth inhibition in experiment [5] (setting [7]) was -3%; in experiment [5] (setting [8]) it was 97% (active); in experiment [5] (at 50.0 µM), 89.7% (active); in experiment [6] (setting [7]) it was 31%; in experiment [6] (setting [8]), 97% (active); in experiment [6] (at 50.0 µM), 79.7% (active).

For the molecule `ClCCN1CCOCC1`, the growth inhibition in experiment [1] (setting [7]) is 95% (active); in experiment [1] (setting [8]), 97% (active); in experiment [1] (at 50.0 µM) it was 98% (active); in experiment [2] (setting [7]) it was 94% (active); in experiment [2] (setting [8]), 99% (active); in experiment [2] (at 50.0 µM), 98.8% (active). For the same molecule, the growth inhibition was 89% (active) in experiment [3] (setting [7]); 98% (active) in experiment [3] (setting [8]); 98.3% (active) in experiment [3] (at 50.0 µM); 71% (active) in experiment [4] (setting [7]); 98% (active) in experiment [4] (setting [8]); 95.8% (active) in experiment [4] (at 50.0 µM). Also, the growth inhibition was 34% in experiment [5] (setting [7]); 98% (active) in experiment [5] (setting [8]); 98.1% (active) in experiment [5] (at 50.0 µM); 91% (active) in experiment [6] (setting [7]); 98% (active) in experiment [6] (setting [8]); 98.8% (active) in experiment [6] (at 50.0 µM).

Consider `CC(C)CC[CH2][Pb]([CH2]CCC(C)C)([CH2]CCC(C)C)[O]C(=O)C(Cl)(Cl)Cl`, for which the growth inhibition is 14% in experiment [1] (setting [7]); 98% (active) in experiment [1] (setting [8]); 99.1% (active) in experiment [1] (at 50.0 µM); 8% in experiment [2] (setting [7]); 99% (active) in experiment [2] (setting [8]); 98.9% (active) in experiment [2] (at 50.0 µM). For the same molecule, the growth inhibition in experiment [3] (setting [7]) was 17%; in experiment [3] (setting [8]), 94% (active); in experiment [3] (at 50.0 µM), 98.4% (active); in experiment [4] (setting [7]), -1%; in experiment [4] (setting [8]), 95% (active); in experiment [4] (at 50.0 µM), 98.8% (active). Besides, the growth inhibition in experiment [5] (setting [7]) was 2%; in experiment [5] (setting [8]) it was 98% (active); in experiment [5] (at 50.0 µM), 99% (active); in experiment [6] (setting [7]) it was 6%; in experiment [6] (setting [8]), 94% (active); in experiment [6] (at 50.0 µM), 98.7% (active).

For `CC(=O)OC1CCC2C3CCC4C(F)C(=O)C(F)(F)CC4(C)C3CCC12C` (centres undefined), the growth inhibition in experiment [1] (setting [7]) was 2%; in experiment [1] (setting [8]) it was 78% (active); in experiment [1] (at 50.0 µM), 49%; in experiment [2] (setting [7]), -12%; in experiment [2] (setting [8]), 93% (active); in experiment [2] (at 50.0 µM), 5.6%. The growth inhibition was -2% in experiment [3] (setting [7]); 91% (active) in experiment [3] (setting [8]); 63.5% in experiment [3] (at 50.0 µM); -3% in experiment [4] (setting [7]); 46% in experiment [4] (setting [8]); 63% in experiment [4] (at 50.0 µM). Also, the growth inhibition in experiment [5] (setting [7]) is -1%; in experiment [5] (setting [8]), 60%; in experiment [5] (at 50.0 µM), 8.95%; in experiment [6] (setting [7]) it was 0%; in experiment [6] (setting [8]), 90% (active); in experiment [6] (at 50.0 µM), 12.7%.

As for `CN(C)c1ccc(/C=C/c2cc3scc(-c4ccccc4)[n+]3c3ccccc23)cc1`, the growth inhibition in experiment [1] (setting [7]) is -2%; in experiment [1] (setting [8]) it was 87% (active); in experiment [1] (at 50.0 µM), 98.7% (active); in experiment [2] (setting [7]), 4%; in experiment [2] (setting [8]), 99% (active); in experiment [2] (at 50.0 µM), 99.5% (active). The growth inhibition in experiment [3] (setting [7]) was -1%; in experiment [3] (setting [8]) it was 99% (active); in experiment [3] (at 50.0 µM), 99.4% (active); in experiment [4] (setting [7]), -3%; in experiment [4] (setting [8]), 98% (active); in experiment [4] (at 50.0 µM), 99% (active). Moreover, the growth inhibition in experiment [5] (setting [7]) was 18%; in experiment [5] (setting [8]) it was 97% (active); in experiment [5] (at 50.0 µM), 99% (active); in experiment [6] (setting [7]) it was 14%; in experiment [6] (setting [8]), 99% (active); in experiment [6] (at 50.0 µM) it was 99.2% (active).
